Test results published in PubChem BioAssay AID1159580 (chemical genetic matrix, 2015).
Values joined by “and” are separate entries in the source; they are usually repeats but may differ in a detail not shown here. Equal entries are not always repeated. The campaign covered roughly 5,500 compounds. About 2,000 (36%) were called active. About 18% were inconclusive and are not listed. No stated cut-off is given here; in the data, active means normalized growth mostly below about 0.91 (no sharp cut-off); inconclusive means no clear call, values can overlap the other calls; inactive means mostly above about 0.92. The list shows a part of the results.

Assay: chemical genetic growth profiling, strain panel (AID 1159580);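 further: tested at 20 µM; growth read once vehicle control cultures reached saturation at 30 °C; 1 = growth at the plate median or of vehicle wells; lower values mean less growth of the strain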
Settings: growth OD
[1] = S. cerevisiae deletion strains, locus YBR229C, strain ROT2, hits give low values
[2] = S. cerevisiae deletion strains, locus YDL101C, strain DUN1, hits give low values
[3] = S. cerevisiae deletion strains, locus YDL134C, strain PPH21, hits give low values
[4] = S. cerevisiae deletion strains, locus YDR150W, strain NUM1, hits give low values
[5] = S. cerevisiae deletion strains, locus YEL061C, strain CIN8, hits give low values
[6] = S. cerevisiae deletion strains, locus YHR030C, strain SLT2, hits give low values
[7] = S. cerevisiae deletion strains, locus YJR043C, strain POL32, hits give low values
[8] = S. cerevisiae deletion strains, locus YJR075W, strain HOC1, hits give low values
[9] = S. cerevisiae deletion strains, locus YKL190W, strain CNB1, hits give low values
[10] = S. cerevisiae deletion strains, locus YLR039C, strain RIC1, hits give low values
[11] = S. cerevisiae deletion strains, locus YLR262C, strain YPT6, hits give low values
[12] = S. cerevisiae deletion strains, locus YMR263W, strain SAP30, hits give low values
[13] = S. cerevisiae deletion strains, locus YMR307W, strain GAS1, hits give low values
[14] = S. cerevisiae deletion strains, locus YNL322C, strain KRE1, hits give low values
[15] = S. cerevisiae deletion strains, locus YOL006C, strain TOP1, hits give low values
[16] = S. cerevisiae deletion strains, locus YPL055C, strain LGE1, hits give low values
[17] = S. cerevisiae strains, strain wild type, hits give low values
[18] = S. cerevisiae deletion strains, locus YAL013W, strain DEP1, hits give low values
[19] = S. cerevisiae deletion strains, locus YGR078C, strain PAC10, hits give low values
[20] = S. cerevisiae deletion strains, locus YHR087W, strain rtc3, hits give low values
[21] = S. cerevisiae deletion strains, locus YJL187C, strain SWE1, hits give low values
[22] = S. cerevisiae deletion strains, locus YLR058C, strain SHM2 (second series), hits give low values
[23] = S. cerevisiae deletion strains, locus YLR085C, strain ARP6, hits give low values
[24] = S. cerevisiae deletion strains, locus YML094W, strain GIM5, hits give low values
[25] = S. cerevisiae deletion strains, locus YMR219W, strain ESC1, hits give low values
[26] = S. cerevisiae deletion strains, locus YNL153C, strain GIM3, hits give low values
[27] = S. cerevisiae deletion strains, locus YNL298W, strain CLA4 (second series), hits give low values
[28] = S. cerevisiae deletion strains, locus YNR030W, strain Alg12, hits give low values
[29] = S. cerevisiae deletion strains, locus YPL241C, strain CIN2, hits give low values
[30] = S. cerevisiae deletion strains, locus YPR135W, strain CTF4, hits give low values

Measured: normalized growth

CCCCC1(COC(=O)CCC(=O)O)C(=O)N(c2ccccc2)N(c2ccccc2)C1=O
inactive: S. cerevisiae deletion strains, locus YBR021W, strain FUR4, hits give low values 1 | [1] 1 | S. cerevisiae deletion strains, locus YCL029C, strain bik1, hits give low values 1.02 | S. cerevisiae deletion strains, locus YDL035C, strain GPR1, hits give low values 1.01 | S. cerevisiae deletion strains, locus YDL074C, strain BRE1, hits give low values 0.993 | [2] 1 | [3] 1.01 | S. cerevisiae deletion strains, locus YDL185W, strain tfp1, hits give low values 1.01 | S. cerevisiae deletion strains, locus YDL192W, strain arf1, hits give low values 1.01 | S. cerevisiae deletion strains, locus YDR101C, strain arx1, hits give low values 1.01 | [4] 0.992 | S. cerevisiae deletion strains, locus YDR162C, strain NBP2, hits give low values 0.995 | S. cerevisiae deletion strains, locus YDR318W, strain mcm21, hits give low values 1 | S. cerevisiae deletion strains, locus YDR388W, hits give low values 1.01 | S. cerevisiae deletion strains, locus YDR502C, strain sam2, hits give low values 1.01 | [5] 1 | S. cerevisiae deletion strains, locus YER110C, hits give low values 1.02 | S. cerevisiae deletion strains, locus YER155C, strain BEM2, hits give low values 1 | S. cerevisiae deletion strains, locus YER167W, strain BCK2, hits give low values 1 | S. cerevisiae deletion strains, locus YGL078C, strain dbp3, hits give low values 0.996 | S. cerevisiae deletion strains, locus YGL086W, strain mad1, hits give low values 1 | S. cerevisiae deletion strains, locus YGL248W, strain PDE1, hits give low values 1.01 | S. cerevisiae deletion strains, locus YGR135W, strain pre9, hits give low values 1.02 | S. cerevisiae deletion strains, locus YGR252W, strain gcn5, hits give low values 1.06 | [6] 1 and 1.05 | S. cerevisiae deletion strains, locus YHR079C, strain IRE1 (second series), hits give low values 1.01 | S. cerevisiae deletion strains, locus YHR079C, strain IRE1, hits give low values 1.04 | S. cerevisiae deletion strains, locus YHR094C, strain hxt1, hits give low values 1.01 | S. cerevisiae deletion strains, locus YHR129C, strain ARP1, hits give low values 1 | S. cerevisiae deletion strains, locus YHR200W, strain rpn10, hits give low values 1.01 | S. cerevisiae deletion strains, locus YIL066C, strain RNR3, hits give low values 1.01 | S. cerevisiae deletion strains, locus YIL073C, strain SPO22, hits give low values 1.09 | S. cerevisiae deletion strains, locus YIL125W, strain kgd1, hits give low values 0.991 | S. cerevisiae deletion strains, locus YIR030C, strain dcg1, hits give low values 1.01 | S. cerevisiae deletion strains, locus YJL095W, strain BCK1, hits give low values 1.01 and 1.05 | S. cerevisiae deletion strains, locus YJL134W, strain LCB3, hits give low values 0.996 | S. cerevisiae deletion strains, locus YJL168C, strain set2, hits give low values 1 | S. cerevisiae deletion strains, locus YJL187C, strain SWE1 (second series), hits give low values 1.01 | [7] 0.989 | S. cerevisiae deletion strains, locus YJR066W, strain TOR1, hits give low values 0.967 | [8] 1.01 | S. cerevisiae deletion strains, locus YKL009W, strain mrt4, hits give low values 1.03 | S. cerevisiae deletion strains, locus YKL068W, hits give low values 1 | S. cerevisiae deletion strains, locus YKL085W, strain MDH1 (second series), hits give low values 0.972 | S. cerevisiae deletion strains, locus YKL085W, strain MDH1, hits give low values 0.972 | [9] 0.993 | S. cerevisiae deletion strains, locus YKR001C, strain vps1, hits give low values 1.01 | [10] 0.912 | S. cerevisiae deletion strains, locus YLR058C, strain SHM2, hits give low values 1 | S. cerevisiae deletion strains, locus YLR102C, strain apc9, hits give low values 1 | S. cerevisiae deletion strains, locus YLR113W, strain HOG1, hits give low values 0.952 | [11] 0.913 | S. cerevisiae deletion strains, locus YLR268W, strain sec22, hits give low values 1.02 | S. cerevisiae deletion strains, locus YLR330W, strain CHS5, hits give low values 0.993 | S. cerevisiae deletion strains, locus YLR342W, strain FKS1 (second series), hits give low values 0.993 | S. cerevisiae deletion strains, locus YLR371W, strain rom2, hits give low values 1.01 | S. cerevisiae deletion strains, locus YLR418C, strain cdc73, hits give low values 1.03 | S. cerevisiae deletion strains, locus YML016C, strain PPZ1, hits give low values 1 | S. cerevisiae deletion strains, locus YML032C, strain rad52, hits give low values 1 | S. cerevisiae deletion strains, locus YML124C, strain tub3, hits give low values 1.01 | S. cerevisiae deletion strains, locus YMR078C, strain ctf18, hits give low values 1 | S. cerevisiae deletion strains, locus YMR223W, strain ubp8, hits give low values 1.01 | [12] 0.998 | [13] 1.05 | S. cerevisiae deletion strains, locus YNL067W, strain RPL9B, hits give low values 0.998 | S. cerevisiae deletion strains, locus YNL128W, strain TEP1, hits give low values 1.02 | S. cerevisiae deletion strains, locus YNL183C, strain NPR1, hits give low values 0.945 | S. cerevisiae deletion strains, locus YNL233W, strain BNI4, hits give low values 1 | S. cerevisiae deletion strains, locus YNL250W, strain rad50, hits give low values 1 | S. cerevisiae deletion strains, locus YNL271C, strain bni1, hits give low values 1.01 | S. cerevisiae deletion strains, locus YNL298W, strain CLA4, hits give low values 1.01 | S. cerevisiae deletion strains, locus YNL307C, strain MCK1, hits give low values 1.02 | [14] 0.997 | S. cerevisiae deletion strains, locus YNR052C, strain pop2, hits give low values 1.01 | [15] 0.991 | S. cerevisiae deletion strains, locus YOL012C, strain htz1 1.51 | S. cerevisiae deletion strains, locus YOL147C, strain pex11, hits give low values 1.01 | S. cerevisiae deletion strains, locus YOR061W, strain CKA2, hits give low values 1 | S. cerevisiae deletion strains, locus YOR069W, strain VPS5, hits give low values 1 | S. cerevisiae deletion strains, locus YOR136W, strain idh2, hits give low values 1.02 | S. cerevisiae deletion strains, locus YOR144C, strain elg1, hits give low values 1.01 | S. cerevisiae deletion strains, locus YOR184W, strain ser1, hits give low values 1.02 | S. cerevisiae deletion strains, locus YOR231W, strain MKK1, hits give low values 1.02 | S. cerevisiae deletion strains, locus YOR316C, strain cot1, hits give low values 1.02 | [16] 0.989 | S. cerevisiae deletion strains, locus YPL256C, strain CLN2, hits give low values 1.02 | S. cerevisiae deletion strains, locus YPR119W, strain clb2, hits give low values 1.01 | S. cerevisiae deletion strains, locus YPR141C, strain kar3, hits give low values 1 | S. cerevisiae deletion strains, locus YPR163C, strain tif3, hits give low values 1.02 | S. cerevisiae deletion strains, locus YPR167C, strain met16, hits give low values 1.01 | S. cerevisiae deletion strains, strain wtn01, hits give low values 1.02 | [17] 0.995

COC(=O)c1ccc(-c2ccc(Cl)cc2)s1
active: [18] 0.898 | [1] 0.901 | S. cerevisiae deletion strains, locus YCL061C, strain MRC1, hits give low values 0.858 | [5] 0.87 | [19] 0.914 | [6] 0.587 | [20] 0.909 | [8] 0.88 | [9] 0.913 | [10] 0.497 | [22] 0.907 | [23] 0.577 | [11] 0.435 | [25] 0.908 | [13] 0.629 | [26] 0.872 | [27] 0.79 | [14] 0.92 | [28] 0.869 | [15] 0.637 | [29] 0.83 | [30] 0.597
inactive: [2] 0.906 | [4] 0.893 | [21] 0.961 | [7] 0.927 | [24] 0.871 | [12] 0.893 | [16] 1.08 | [17] 0.928

CCSc1sc(C(=O)OC)c(-c2ccc(Cl)cc2)c1C#N
inactive: [18] 1.01 | [1] 0.985 | [2] 1.02 | [3] 0.964 | [4] 1.06 | [5] 0.917 | [19] 0.995 | S. cerevisiae deletion strains, locus YGR229C, strain SMI1, hits give low values 0.989 | [6] 0.989 | [20] 1 | [21] 0.983 | [7] 1.05 | [8] 0.968 | [9] 0.99 | [10] 1.01 | [22] 0.986 | [23] 0.817 | [11] 0.999 | [24] 0.946 | [25] 0.992 | [12] 1.07 | [13] 0.972 | [26] 0.994 | [27] 0.94 | [14] 0.99 | [28] 0.954 | [16] 1.08 | [29] 0.96 | [30] 1.01
